High-throughput results from PubChem BioAssay.
Pol eta inh-1: qHTS for Inhibitors of Polymerase Eta | Potency, µM (highest dose often 114 µM), actives largely listed as inhibitors | 390,000 tested, 1.2% active | recombinant Pol eta, fluorescent DNA replication assay
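Pol eta at 10 nM preincubated with compounds 15 min at room temperature; reaction started with fluorescent substrate (50 nM final) and read kinetically at 0 and 10 min.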
Pol beta inh: qHTS Assay for Inhibitors of DNA Polymerase Beta | P06746 | Pol beta primer extension/strand displacement, fluorescence kinetic | Potency, µM (series often up to 114 µM), most hits filed as inhibitors | 340,000 tested, 1.3% active | AID 485314, 2010
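Preincubation: enzyme (10 nM) with compound, 15 min, RT. Reaction: substrate added to 50 nM final. Reads: 0 and 10 min. Analysis: normalized, Hill fit.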
Pol kappa inh-1: qHTS for Inhibitors of Polymerase Kappa | DNA polymerase kappa (Homo sapiens), Q9UBT6 | purified Pol kappa, fluorescent DNA synthesis assay, 10 min | Potency, µM (series often up to 107 µM), hits mostly inhibitors | 400,000 tested, 0.53% active | AID 588579, 2011
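10 nM Pol kappa preincubated 15 min at room temperature with compounds, then reaction started with substrate at 50 nM final. Fluorescence read kinetically at 0 and 10 min; buffer-only wells served as negative control.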
WRN helicase inh: qHTS for Inhibitors of WRN Helicase | WRN helicase unwinding, fluorescent forked duplex, kinetic | Bifunctional 3'-5' exonuclease/ATP-dependent helicase WRN (Homo sapiens), Q14191 | 360,000 tested, 0.46% active | AID 651768, 2012 | Potency, µM (doses to about 114 µM), usual class: inhibitors; note: nearly all actives have a fitted effect of over 55% in size
Target sequence (Q14191 whole entry, looked up): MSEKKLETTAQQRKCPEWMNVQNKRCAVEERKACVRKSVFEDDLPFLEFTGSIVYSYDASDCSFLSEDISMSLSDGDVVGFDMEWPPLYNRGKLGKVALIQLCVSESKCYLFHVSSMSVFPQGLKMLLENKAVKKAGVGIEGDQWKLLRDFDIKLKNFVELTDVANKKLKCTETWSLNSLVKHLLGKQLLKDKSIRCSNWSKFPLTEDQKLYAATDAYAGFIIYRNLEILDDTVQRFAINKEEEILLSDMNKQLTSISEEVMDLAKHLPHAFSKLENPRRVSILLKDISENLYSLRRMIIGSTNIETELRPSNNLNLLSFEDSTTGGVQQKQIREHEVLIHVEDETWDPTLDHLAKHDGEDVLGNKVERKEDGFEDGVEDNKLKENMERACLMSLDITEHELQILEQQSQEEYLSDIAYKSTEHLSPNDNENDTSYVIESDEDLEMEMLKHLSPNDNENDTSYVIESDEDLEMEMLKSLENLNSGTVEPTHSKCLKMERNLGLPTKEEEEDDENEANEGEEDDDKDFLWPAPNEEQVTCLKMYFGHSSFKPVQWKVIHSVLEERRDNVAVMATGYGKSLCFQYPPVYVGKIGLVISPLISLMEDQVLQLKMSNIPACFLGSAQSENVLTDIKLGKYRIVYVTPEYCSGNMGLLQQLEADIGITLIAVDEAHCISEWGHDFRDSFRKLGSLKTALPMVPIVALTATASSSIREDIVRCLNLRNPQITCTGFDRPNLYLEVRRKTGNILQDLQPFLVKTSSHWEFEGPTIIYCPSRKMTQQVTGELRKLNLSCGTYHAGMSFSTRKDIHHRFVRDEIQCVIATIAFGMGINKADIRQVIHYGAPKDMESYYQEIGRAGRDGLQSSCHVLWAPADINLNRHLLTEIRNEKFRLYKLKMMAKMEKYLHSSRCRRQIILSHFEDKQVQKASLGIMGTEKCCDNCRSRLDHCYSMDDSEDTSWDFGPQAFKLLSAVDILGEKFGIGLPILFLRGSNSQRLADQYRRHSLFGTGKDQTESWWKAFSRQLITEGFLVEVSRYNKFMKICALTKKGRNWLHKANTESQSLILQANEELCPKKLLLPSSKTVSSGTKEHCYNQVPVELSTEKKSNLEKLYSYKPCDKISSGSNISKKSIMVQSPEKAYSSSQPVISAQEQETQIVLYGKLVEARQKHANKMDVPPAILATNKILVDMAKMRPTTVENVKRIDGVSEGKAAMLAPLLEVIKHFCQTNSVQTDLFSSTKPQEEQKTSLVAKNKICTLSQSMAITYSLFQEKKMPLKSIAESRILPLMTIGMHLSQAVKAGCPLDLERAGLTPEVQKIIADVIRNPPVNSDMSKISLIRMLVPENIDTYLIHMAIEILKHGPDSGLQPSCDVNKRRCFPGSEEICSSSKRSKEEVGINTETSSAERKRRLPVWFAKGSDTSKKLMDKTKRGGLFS
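Kinetic red-fluorescence monitoring (525/598 nm) tracks WRN helicase activity after 100 nM fluorophore-quencher forked duplex and 2 mM ATP are added to 20 nM enzyme pretreated 15 min at room temperature with compound.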
POLI inh: qHTS for Inhibitors of Polymerase Iota; DNA polymerase iota (Homo sapiens), Q9UNA4; Pol iota fluorescent replication assay, 10 min; Potency, µM (highest dose often 115 µM), hits mostly inhibitors; 390,000 tested, 1% active; AID 588590, 2011
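Fluorescent replication assay read twice, at 0 min and 10 min after adding 50 nM (final) substrate. Enzyme (10 nM) and compounds were first incubated 15 min at room temperature; enzyme-free buffer wells were negative controls.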
GALK confirm: Confirmation Assay for Inhibitors of Human Galactokinase (GALK) | shares compounds with Pol eta inh-1 | purified GALK, Kinase-Glo ATP depletion luminescence | Potency, µM (doses to about 115 µM), usual class: inhibitors | 150 tested, 70% active | AID 2015, 2009
Redox cycling: Confirmatory Assay for Inhibitors of Human Galactokinase (GALK): Phenol-HRP redox assay counterscreen; shares compounds with Pol eta inh-1; 150 tested, 40% active; Phenol red-HRP H2O2 redox cycling, absorbance 600 nm; Potency, µM (titrated, usually from 115 µM), hits mostly inhibitors
HEK293 viability: Secondary Assay for Inhibitors of Human Galactokinase (GALK): HEK-293 Cell Viability Assay; shares compounds with Pol eta inh-1; HEK-293 viability, ATP luminescence (CellTiter-Glo), 24/48 h; Potency, µM (series often up to 46.1 µM), most hits filed as inhibitors; 170 tested, 10% active
Pol kappa inh-2: qHTS for Inhibitors of Polymerase Kappa: Confirmatory Assay for Cherry-picked Compounds; shares compounds with Pol eta inh-1; purified Pol-kappa, fluorescent strand-displacement substrate; Potency, µM, actives largely listed as inhibitors; 920 tested, 76% active; AID 720501, 2013
Pol eta inh-2: qHTS for Inhibitors of Polymerase Eta: Confirmatory Assay for Cherry-picked Compounds | shares compounds with Pol eta inh-1 | Pol eta primer extension, TAMRA/BHQ fluorescence, 10 min | 2,600 tested, 64% active | Potency, µM, usual class: inhibitors
Hits are given with their value; . = inactive; ? = inconclusive; / = no result given; [ ] = another dose, or the depositor's remark. A selection: hits, their analogues and other compounds. The true share with any hit is near 2.3%. Calls come from the whole dose curve; as a rule, active = well fitted curve in the direction sought with a large enough effect; inconclusive = small, poorly fitted or top-dose-only effect, or another doubt; inactive = no such curve, though single readings can be large; an effect the other way counts as inactive or inconclusive.

SMILES	Pol eta inh-1	Pol beta inh	Pol kappa inh-1	WRN helicase inh	POLI inh	Pol kappa inh-2	Pol eta inh-2	others
COc1ccc(C(CC(=O)N2CCOCC2)c2c(OC)cc(OC)c3c(-c4ccccc4)cc(=O)oc23)cc1 (centres undefined)	40µM	35µM	?	.[11.6 µM]	71µM	/	?
COC/C=C/C1=CC2=CC(=O)C(C)(OC(=O)c3cnc4ccccc4n3)C(=O)C2=CN1C1CCCCC1 (centres undefined)	/	.	/	/	/	/	/
O=S(=O)(c1ccc2c(c1)CCCC2)N1CCN(c2nc(-c3cccs3)nc3ccccc23)CC1	/	/	.	/	.	/	/
N#Cc1c(N)n(-c2ccccc2N)c2nc3ccccc3nc12	?	.	.	.	.	/	/
CCC1CCCCN1CCCNC(=O)c1ccc2c(c1)sc1nc(-c3ccc(F)cc3)cn12 (centres undefined)	.	.	.	/	.	/	/
O=C(O)CCc1ccc(S(=O)(=O)Nc2ccc(OCc3ccccc3)cc2)cc1	22µM	?	?	.	?	/	67
CCSc1nnc(NC(=O)C2CC=CCC2C(=O)O)s1 (centres undefined)	20µM	32µM	.	.	?	/	?
N#C/C(=C/c1ccc(-c2ccc(C(=O)O)c(Cl)c2)o1)C(=O)NCC1CCCO1 (centres undefined)	10µM	?	?	.[11.6 µM]	?	/	?
O=C(CSc1ncnc2sc3c(c12)CCC3)N1CCOCC1	35.5µM	39.8µM	79.4µM	.[11.6 µM]	22.4µM	/	?
COc1ccc(S(=O)(=O)Nc2ccc(F)c(F)c2)cc1Cl	.	.	.	.	.	/	/
CC[C@H](C)[C@H](NC(=O)[C@H](CC(C)C)NC(=O)[C@H](CO)NC(=O)[C@H](CCC(=O)O)NC(=O)[C@H](CC(C)C)NC(=O)[C@H](Cc1ccc(O)cc1)NC(=O)[C@H](CCCCN)NC(=O)[C@H](CCCCN)NC(=O)[C@H](C)NC(=O)[C@H](CO)NC(=O)[C@H](CC(C)C)NC(=O)[C@H](CCC(N)=O)NC(=O)CNC(=O)[C@H](CC(C)C)NC(=O)[C@H](CC(C)C)NC(=O)[C@H](CCCNC(=N)N)NC(=O)[C@H](CO)NC(=O)[C@H](Cc1ccccc1)NC(=O)[C@H](CC(=O)O)NC(=O)[C@H](CO)NC(=O)[C@@H](NC(=O)[C@H](Cc1ccccc1)NC(=O)[C@@H](NC(=O)CNC(=O)[C@H](CC(=O)O)NC(=O)[C@H](C)NC(=O)[C@@H](N)Cc1cnc[nH]1)C(C)C)[C@@H](C)O)C(N)=O	/	/	.	/	/	/	/
COc1ccccc1Nc1cc2cc(Br)ccc2c(=O)[nH]1	20µM	/	79.4µM	.	?	/	67.5
COc1cc(NS(=O)(=O)c2ccc(N/C=C(\C#N)c3nc4cc(Cl)ccc4o3)cc2)nc(OC)n1	35µM	.	.	?	.	/	?
CC(C)[C@H](O)CC[C@@H](C)C1CC[C@H]2C3CC=C4C[C@@H](O)CC[C@]4(C)C3CC[C@]12C (some centres undefined)	/	/	.[19.4 µM]	/	/	/	/
CC1CCN(S(=O)(=O)c2ccc3c(c2)C(Cl)(Cl)C(=O)N3)CC1	32µM	/	/	.[11.6 µM]	/	/	?
CCOc1ccc(CCNC(=O)c2sc3ncccc3c2-n2cccc2)cc1OCC	.	.	.	/	.	/	/
COc1ccccc1N1CCN(C(=O)c2cc3c(=O)n(C)c4ccccc4c3s2)CC1	.	.	.	/	.	/	/
COc1cc2c(NC3CCN(C)CC3)nc(N3CCCCC3)nc2cc1OCCOCCN1CCCC1	/	/	.	/	?	/	/
O=C(Nc1ccc(C(=O)N2CCN(c3ccc(F)cc3)CC2)cc1)C1=CSCCO1	.	.	.	.	.	/	/
O=C(Nc1c(Cl)cc([N+](=O)[O-])cc1Cl)c1cc(Cl)cc(Cl)c1O	/	/	.	/	.	/	/
Cc1cc(C)n(C(C)CC(=O)Nc2ccc(C)c(F)c2)n1 (centres undefined)	.	.	.	/	.	/	/
Cc1cc(C)cc(NS(=O)(=O)c2ccc3[nH]cc(C(=O)N4CCCCCC4)c(=O)c3c2)c1	.	.	.	/	.	/	/
CC1(C)O[C@@H]2C[C@H]3[C@@H]4CCC5=CC(=O)C=C[C@]5(C)[C@H]4C(O)C[C@]3(C)[C@]2(C(=O)CO)O1 (some centres undefined)	/	/	.[19.4 µM]	/	/	/	/
O=C(NC(Cc1ccccc1)C(=O)O)/C(=C/c1ccco1)NC(=O)c1cccc(Br)c1 (centres undefined)	20µM	?	?	.	?	19	54
COc1cc(C(CC(=O)N2CCCC2)c2c(OC)cc(OC)c3c(-c4ccccc4)cc(=O)oc23)cc(OC)c1OC (centres undefined)	40µM	45µM	?	.[11.6 µM]	?	/	?
SMILES	Pol eta inh-1	Pol beta inh	Pol kappa inh-1	WRN helicase inh	POLI inh	Pol kappa inh-2	Pol eta inh-2	others
Cc1sc2nc3n(c(=O)c2c1C)CCCS3	.	.	.	.	.	/	/
CC(=O)Nc1ccc2nc3c(=O)n(C)c(=O)n(C)c3nc2c1	35.5µM	?	?	10µM	10µM	/	84.9
CCOC(=O)c1cc(-c2ccccc2)n(-c2cccc(C(=O)N(C)c3ccc(C)cc3)c2)c1C	.	.	.	/	.	/	/
N#Cc1c(N)n(-c2cccc(C(=O)O)c2)c2nc3ccccc3nc12	40µM	.	.	.[11.6 µM]	.	/	54
Cc1cc(C)nc(NS(=O)(=O)c2ccc(-n3cccc3)cc2)n1	10µM	31.6µM	79.4µM	?	?	/	53.6
c1ccc2c(CCc3c[nH]c4ccccc34)ccnc2c1	/	/	.	/	.	/	/
CC1=C(C#N)C(=O)NC(=O)/C1=C\c1ccc(-c2ccc(C)cc2[N+](=O)[O-])o1	50µM	32µM	.	?	?	/	?
CS(=O)(=O)c1ccc(C(=O)OC2CCOC2=O)cc1[N+](=O)[O-] (centres undefined)	20µM	?	.	.	?	/	38
CC(=O)C1=C(C)OC2(O)c3ccccc3C(=O)C12O (centres undefined)	79.4µM	.	.	.	1µM	/	?
CC(=O)c1ccc(S(=O)(=O)N(CCCO)Cc2cc3cc(C)ccc3[nH]c2=O)cc1	50.1µM	39.8µM	.	.	?	/	60.1
Cc1ccc(S(=O)(=O)C2(C(=O)Nc3ccc(Cl)c(C(F)(F)F)c3)CC2)cc1	.	.	.	/	.	/	/
O=C(/C=C\c1ccco1)Nc1nc(-c2ccc3ccccc3c2)cs1	.	.	.	?	.	/	/
Clc1ccc(-c2nnc3sc(-c4ccco4)nn23)c(Cl)c1	/	.	/	/	/	/	/
